High-throughput results: PubChem, several laboratories
MRP1 act: MRP-1 activation. 0.61% of 140,000 active. H69AR cells + doxorubicin, viability rescue, CellTiter-Glo. AID 799. viability increase, % at 10 µM;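 active means viability gain under doxorubicin at or above a set limit, the compound median plus 3 SD, cut at about 4.7% in these data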;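 further: MRP-1 overexpressing cells given doxorubicin 25 µM after compound pretreatment; 18-22 h compound pretreatment then 72 h with doxorubicin before readout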
CYP2C19 act: activators of human cytochrome P450 2C19. recombinant CYP2C19, luciferin-H EGE luminescence; hits give high values; 0 = fully inhibited enzyme, 1 = untreated enzyme. activation factor at 5 µM. 96,000 tested, under 10 active;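 active means activation factor of at least 2 at 5 µM in the primary screen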
Target sequence (P33261 whole entry, looked up): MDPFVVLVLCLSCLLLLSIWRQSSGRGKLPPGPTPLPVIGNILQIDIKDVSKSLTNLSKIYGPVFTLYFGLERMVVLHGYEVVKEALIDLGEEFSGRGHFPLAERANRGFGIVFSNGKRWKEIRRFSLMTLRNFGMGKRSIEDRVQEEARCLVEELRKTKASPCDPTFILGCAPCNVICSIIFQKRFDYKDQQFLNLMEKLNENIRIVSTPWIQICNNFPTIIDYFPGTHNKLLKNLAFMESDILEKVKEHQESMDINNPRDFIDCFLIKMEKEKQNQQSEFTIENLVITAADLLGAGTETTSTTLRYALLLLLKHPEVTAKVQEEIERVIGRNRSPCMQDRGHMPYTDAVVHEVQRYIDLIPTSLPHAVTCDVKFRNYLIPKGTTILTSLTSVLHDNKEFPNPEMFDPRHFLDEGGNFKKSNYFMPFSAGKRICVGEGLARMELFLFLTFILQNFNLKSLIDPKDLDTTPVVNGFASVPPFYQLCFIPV
CYP2C9 inh: inhibitors of human CYP2C9; P11712; CYP2C9 Supersomes, luciferin-H conversion, luminescence; inhibition, % at 5 µM; 20% of 96,000 active; AID 777;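 active means blocking of liver enzyme CYP2C9 beyond about 50% at 5 µM, limit read from the data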
CYP2C9 activ: increases human cytochrome P450 2C9 activity; 1.4% of 96,000 active; activation factor at 5 µM; P11712; recombinant CYP2C9, luciferin-H conversion, luminescence; hits give high values; factor 1 = untreated enzyme, 0 = blocked; AID 1024;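 active means activation factor of 2 or more for CYP2C9 at a 5 µM dose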
CYP2C19 inhib: human CYP2C19 inhibition | CYP2C19 Supersomes, luciferin-H EGE luminescence, 30 min | inhibition, % at 5 µM | 21% of 96,000 active | AID 778;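 active means CYP2C19 inhibition above a set limit at 5 µM in the primary screen, cut at about 50% in these data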
MRP resist rev: compounds reversing MRP-mediated drug resistance | H69AR cells + 2 uM doxorubicin, CellTiter-Glo, 72 h | differential viability (reversal), % at 10 µM | 0.04% of 85,000 active;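 active means viability drop by adding the cancer drug above about 55%, with treated viability meeting a 40% cutoff, limit read from the data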;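 further: larger differential means the compound sensitizes cells more to doxorubicin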
Large screens that a line does not name were inactive; ! = not active in a repeat. This is a sample that favours compounds with a hit; in the whole collection about 21% have one here.

CC1SC2(CN3CCC2CC3)NC1=O (configuration not stated)	none (no result: MRP resist rev)
Fc1ccc(CCNCc2ccc(Cl)c(Cl)c2)cc1	CYP2C19 inhib 96.2 (no result: MRP resist rev)
COCCn1cc(C(=O)N2CCC3(CC2)OCCO3)c2c3ccccc3n(C)c2c1=O	none
CN(C)c1cc(N)c2c(n1)CCC2 (tested in a mixture with another compound)	none
COc1ccc(N=C(C)c2c(O)n(C)c(=O)n(C)c2=O)c(OC)c1	none
Cc1cc(OCC(=O)OC(C)(C)C)c2c3c(c(=O)oc2c1)CCC3	none (no result: MRP1 act)
Cn1c(=O)cc(OCCCC(=O)N2CCC3(CC2)OCCO3)c2ccccc21	none
CC12CN3CC(C)(CN(C1)C3c1cccs1)C2O (configuration not stated)	CYP2C19 inhib 58.2
Cn1c(=O)cc(SCC(=O)N2CCC3(CC2)OCCO3)c2ccccc21	CYP2C9 activ 2.1
Cc1ccnc(-n2c(C)nc3ccccc3c2=O)c1	none (no result: CYP2C19 act, CYP2C9 inh, CYP2C9 activ, CYP2C19 inhib)
O=C(COc1ccccc1)N1CCN(C/C=C/c2ccccc2)CC1	CYP2C9 inh 70.4, CYP2C19 inhib 62.7
O=C(COc1ccccc1)N1CCN(C2CCCC2)CC1	CYP2C19 inhib 64.3
Cc1cc(OCc2nn[nH]n2)c2c3c(c(=O)oc2c1)CCCC3	CYP2C9 inh 72.2
CCn1c(=O)n(CC(=O)N2CCC3(CC2)OCCO3)c(=O)c2ccccc21	none (no result: MRP resist rev)
O=C(Cn1ncc2ccccc21)N1CCC2(CC1)OCCO2	CYP2C19 inhib 54.8
Clc1ccc2c(c1)C(c1ccccc1Cl)=NCc1nnc(N3CCN(CCSc4ccccc4)CC3)n1-2	CYP2C9 inh 67.8 (no result: MRP resist rev)
CN1C(=O)N(C)C(=O)C(CCc2ccccn2)(CCc2ccccn2)C1=O	none
CCCCCn1c(=O)c(C(=O)NCc2ccncc2)c(O)c2ccccc21	CYP2C9 inh 73.6, CYP2C19 inhib 70.8
O=C(CCCOc1ccc(Cl)cc1Cl)N1CCC2(CC1)OCCO2	CYP2C19 inhib 74.0
OC12CCCCC1C(c1ccccc1)NCC2 (configuration not stated)	none
O=C(Cn1ncc2c3ccccc3n(Cc3ccccc3F)c2c1=O)N1CCC2(CC1)OCCO2	CYP2C9 inh 69.1
Cc1cccc(N2CCc3c2nc2ccccc2c3N)c1	CYP2C9 inh 65.0!, CYP2C19 inhib 76.7!
Cn1cc(CCC(=O)N2CCC3(CC2)OCCO3)c2ccccc21	CYP2C19 inhib 98.5
CN(C(=O)Oc1ccc([N+](=O)[O-])cc1)c1ccccc1	none (no result: CYP2C19 act, CYP2C9 inh, CYP2C9 activ, CYP2C19 inhib, MRP resist rev)
COc1ccc2c(c1OC)C(=O)OC2c1c(O)n(C2CCCCC2)c(=O)[nH]c1=O (configuration not stated)	CYP2C9 inh 68.8
CC1(C)C2CC=C(CN3CCOCC3)C1C2 (configuration not stated)	none
CN1CCN(CCC(C#N)(c2ccccc2)c2ccccc2)CC1	none
c1ccc2cc3cc4ccccc4cc3cc2c1	none (no result: MRP1 act, CYP2C19 act, CYP2C9 inh, CYP2C9 activ, CYP2C19 inhib)
O=C(CSC1c2ccccc2-c2ccccc21)N/N=C/c1ccccc1O	CYP2C9 inh 52.8, CYP2C19 inhib 59.3
FC(F)(F)c1ccc2c(c1)N(CCCN1CCN(CCCl)CC1)c1ccccc1S2	CYP2C19 inhib 50.4
Cc1ccc(S(=O)(=O)NC(CC(=O)N2CCC3(CC2)OCCO3)c2ccco2)cc1 (configuration not stated)	none
O=c1[nH]c(O)c(C=NC2CCN(Cc3ccccc3)CC2)c(=O)[nH]1	none (no result: MRP1 act, CYP2C19 act, CYP2C9 inh, CYP2C9 activ, CYP2C19 inhib)
Cc1oc(-c2cccs2)nc1CSCC(=O)N1CCC2(CC1)OCCO2	none
N#Cc1cc2c(nc1SCC(=O)Nc1cc(Cl)cc(Cl)c1)C1CCN2CC1	none
C=CCn1c(O)c(C(=O)CCCCCC)c(=O)[nH]c1=O	CYP2C9 inh 57.3
Cc1ccc2cccc(OC(=O)N(C)c3ccccc3)c2n1	CYP2C19 inhib 89.8
C=CCOC(=O)COc1cc(C)cc2oc(=O)c3c(c12)CCC3	CYP2C9 inh 57.6, CYP2C19 inhib 84.3
Cc1cc(OCc2ccc([N+](=O)[O-])cc2)c2c3c(c(=O)oc2c1)CCCC3	CYP2C9 inh 78.9, CYP2C19 inhib 60.2 (no result: MRP resist rev)
CCCC(C)C1C(C#N)=C(N)Oc2c1c(=O)oc1ccccc21 (configuration not stated)	CYP2C9 inh 70.3
Cc1c2cnn(CC(=O)N3CCC4(CC3)OCCO4)c(=O)c2c(C)n1Cc1ccc(F)cc1	CYP2C19 inhib 53.0 (no result: MRP resist rev)
CN1C(=O)N(C)C(=O)C2(Sc3ccccc3C2=O)C1=O	none
C=CCn1c(O)c(C(C)=NCCCO)c(=O)[nH]c1=O	none
CN(C)C(=O)Oc1cccc2c(OC(=O)N(C)C)cccc12	none
O=c1[nH]c(=O)n(CCC2=CCCCC2)c(O)c1C=NC1CCN(Cc2ccccc2)CC1	CYP2C9 inh 80.2
CCCCCn1c(=O)c(C(=O)Nc2ccncc2)c(O)c2ccccc21	none (no result: MRP1 act)
CCCC1C(C#N)=C(N)Oc2c1c(=O)oc1ccccc21 (configuration not stated)	none (no result: CYP2C19 act, CYP2C9 inh, CYP2C9 activ, CYP2C19 inhib)
CCCCN1CCC(C#N)(Nc2ccccc2)CC1	CYP2C19 inhib 70.9
COC(=O)N(C)c1ccc(C(O)(C(=O)OC)C(F)(F)F)cc1 (configuration not stated)	none (no result: CYP2C19 act, CYP2C9 inh, CYP2C9 activ, CYP2C19 inhib, MRP resist rev)
O=C(Cn1ncc2c3ccccc3n(Cc3ccccc3)c2c1=O)N1CCC2(CC1)OCCO2	CYP2C9 inh 53.2
CN1C(=O)N(C)C(=O)C(CCc2ccncc2)(Cc2ccc3c(c2)OCO3)C1=O	CYP2C9 inh 73.7, CYP2C19 inhib 98.8
Cc1cc(OC(=O)CCCNC(=O)OC(C)(C)C)c2c3c(c(=O)oc2c1)CCC3	CYP2C9 inh 55.2
CCOC(=O)c1ccc(NC(=O)C2C3C=CC(O3)C2C(=O)O)cc1 (configuration not stated)	none
COc1ccc(C(=O)C(Cc2ccccc2)N(C)C)cc1 (configuration not stated)	none
CCOc1cc2[nH]c(=S)n(CCCC(=O)N3CCC4(CC3)OCCO4)c(=O)c2cc1OCC	CYP2C9 inh 55.2, CYP2C19 inhib 52.0
O=C(Cc1cccs1)N1CCC2(CC1)OCCO2	CYP2C19 inhib 80.4
CCCCCCn1c(O)c(C=NC2CCN(Cc3ccccc3)CC2)c(=O)[nH]c1=O	CYP2C9 inh 72.8
Cc1ccc(N(C)C(=O)Oc2cccc3cccnc23)cc1	CYP2C19 inhib 87.1
CN(C)C(Cc1ccccc1)C(=O)c1ccc(-c2ccccc2)cc1 (configuration not stated)	CYP2C9 inh 74.5 (no result: MRP resist rev)
O=C1NC(=O)C(CCc2ccncc2)(Cc2ccc3c(c2)OCO3)C(=O)N1CCc1ccccc1 (configuration not stated)	CYP2C9 inh 89.5, CYP2C19 inhib 99.1
CCOC(=O)N(CC)c1ccc(C(O)(C(=O)OC)C(F)(F)F)cc1 (configuration not stated)	CYP2C19 inhib 64.4
O=c1[nH]c(=O)n(C2CCCCCC2)c(O)c1C=NCCCN1CCOCC1	none
Cn1c2ccccc2c2c(C(=O)N3CCC4(CC3)OCCO4)cn(C3CCCC3)c(=O)c21	CYP2C9 inh 72.1
CC(=O)OC1C2CCC1C(N1CCCC1)CC2 (configuration not stated)	none
